Most compounds without a hit are left out; they make up all but 7.4% or so of the library.
ELG1 genotox: induces genotoxicity in HEK293T cells with luciferase-tagged ELG1; HEK293T ELG1-luciferase reporter, luminescence, 16 h; Potency, µM (titrated, usually from 46 µM), inactives show at the top dose activity change, positive = activation, actives largely listed as activators; 330,000 tested, 1.3% active; AID 504466; note: % of control where 0% means no effect; nearly all actives have a fitted effect of over 60% in size
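Reporter readout depends on ELG1 protein level, which increases with genetic stress. After 16 hr compound exposure at 37 °C, luciferase activity was quantified using ONE-Glo.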
Rab9 promoter act: activators of Rab9 promoter; Huh7 Rab9 promoter-luciferase reporter, luminescence, 24 h; Potency, µM (top dose mostly 9.22 µM), inactives show at the top dose activation, negative = inhibition, usual class: activators; 320,000 tested, 2.8% active; AID 485297; note: % of control where 0% means no effect; nearly all actives have a fitted effect of over 60% in size
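Quantitative HTS format; Huh7 Rab9-luciferase reporter cells (1500/well) receive compound 2 h post-plating, incubate 24 h at 37 °C, then get luciferase reagent for 10 min before luminescence reading.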
SMN2 splice enh: enhancers of SMN2 splice variant expression; 210,000 tested, 2.8% active; HEK293 SMN2-luciferase splicing reporter, luminescence, 30-36 h; Potency, µM (highest dose often 46.1 µM), without a hit: top-dose activity change, positive = activation, hits mostly activators; note: % of control where 0% means no effect; nearly all actives have a fitted effect of over 55% in size
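qHTS luciferase splicing reporter: luminescence rises when SMN2 exon 7 is included in transfected HEK293 cells. Compound exposure lasted 30-36 h at 37C, with 4.5 mM final sodium butyrate as control, followed by a ONE-Glo read.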
FLuc counter: firefly luciferase modulation, counter-screen for miR-21 project; P08659; purified FLuc, Km substrates, luminescence inhibition; Potency, µM (titrated, usually from 57.5 µM), without a hit: at the top dose activity change, negative = inhibition, actives largely listed as inhibitors; 360,000 tested, 6.9% active; AID 588342;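 note: plate controls were vehicle for no effect and reference inhibitor for full effect; nearly all actives have a fitted effect of over 55% in size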
Target sequence (P08659 whole entry, looked up): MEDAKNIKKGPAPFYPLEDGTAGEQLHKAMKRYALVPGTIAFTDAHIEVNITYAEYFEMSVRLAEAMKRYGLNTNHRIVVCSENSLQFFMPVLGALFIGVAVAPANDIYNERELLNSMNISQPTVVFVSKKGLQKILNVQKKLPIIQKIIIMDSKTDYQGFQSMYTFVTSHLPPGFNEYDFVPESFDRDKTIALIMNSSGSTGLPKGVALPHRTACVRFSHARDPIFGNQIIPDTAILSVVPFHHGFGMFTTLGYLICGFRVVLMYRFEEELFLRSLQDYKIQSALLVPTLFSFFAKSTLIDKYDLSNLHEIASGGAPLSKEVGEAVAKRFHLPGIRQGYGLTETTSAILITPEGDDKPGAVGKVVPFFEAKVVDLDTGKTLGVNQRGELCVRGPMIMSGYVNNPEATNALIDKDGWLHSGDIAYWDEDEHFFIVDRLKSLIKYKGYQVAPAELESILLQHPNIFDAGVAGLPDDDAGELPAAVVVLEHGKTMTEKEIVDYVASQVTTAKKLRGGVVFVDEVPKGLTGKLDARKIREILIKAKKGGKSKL
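Purified P. pyralis luciferase, 10 nM final, with Km-level 10 uM D-luciferin and 10 uM ATP in 50 mM Tris acetate pH 7.5, 10 mM Mg acetate, 0.01% Tween-20, 0.05% BSA; 6-point qHTS titration about 60 µM downward; luminescence read.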
p53 reactivation: mutant p53 re-activation in reporter cells; H1299 p53-A138V BP100-luciferase reporter, luminescence, 24 h; Potency, µM (doses to about 92.2 µM), for the others: top-dose activity change, positive = activation, actives largely listed as activators; 320,000 tested, 0.063% active; AID 504706; note: % of control where 0% means no effect; nearly all actives have a fitted effect of over 45% in size
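p53-null H1299 cells stably carrying temperature-sensitive p53-A138V and a BP100-luciferase reporter were pinned with compounds (4-point, 1:5 series) and held 24 hrs at 37 deg C. Luminescence was read 10 min after detection reagent.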
NPC1 promoter act: NPC1 promoter activation. Huh7 NPC1 promoter luciferase reporter, 24 h. Potency, µM (titrated, usually from 9.22 µM), for inactives: at the highest dose activation, hits mostly activators. 320,000 tested, 2.4% active; note: % of control where 0% means no effect; nearly all actives have a fitted effect of over 60% in size
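In 1536-well qHTS, Huh7 cells harboring an NPC1 promoter–luciferase construct received compound for 24 h; activation was quantified by luminescence following luciferase reagent addition.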
Numbers without * were called inactive; [ ] = another dose, or the depositor's remark. Calls come from the whole dose curve; as a rule, active = well fitted curve in the direction sought with a large enough effect; inconclusive = small, poorly fitted or top-dose-only effect, or another doubt; inactive = no such curve, though single readings can be large; an effect the other way counts as inactive or inconclusive. Potency is the fitted concentration of half-maximal effect.

Screening Cc1nc(Cl)sc1C(=O)Nc1ccc(C(F)(F)F)cc1 returned ELG1 genotox 0%, Rab9 promoter act 1%, FLuc counter -19% and NPC1 promoter act 2%.
Cc1ccccc1OCC(=O)OCC(=O)c1ccc[nH]1 was read as ELG1 genotox 4%, Rab9 promoter act -4%, FLuc counter 1%, p53 reactivation -5% and NPC1 promoter act -8%.
Cc1ccccc1NC(=O)c1c(C)oc2ccc(O)c(CN3CCOCC3)c12 was read as SMN2 splice enh 1% and FLuc counter -6%.
Screening Cc1ccc(NC(=O)CCc2c(C)nn(-c3ccc(N4CCCCC4)nn3)c2C)cc1C returned ELG1 genotox 12%[9.26 µM], Rab9 promoter act inconclusive, FLuc counter 12µM*, p53 reactivation inconclusive and NPC1 promoter act inconclusive.
CCOc1ccc(CNS(=O)(=O)c2ccc3[nH]c4c(c3c2)CCCC4)cc1OC was read as FLuc counter -11%.
COc1cc2cc(C)c(SCC(=O)N3CCOCC3)nc2cc1OC was read as ELG1 genotox 6%, Rab9 promoter act -3%, FLuc counter -2%, p53 reactivation -2% and NPC1 promoter act -1%.
Screening COc1ccc(/C=C2\Cc3ccccc3C2=O)cc1OC returned ELG1 genotox 16µM*, Rab9 promoter act -2%, FLuc counter 3.4µM*, p53 reactivation 13% and NPC1 promoter act 12%.
Screening COc1cccc(N2CCN(c3cnc4ccccc4n3)CC2)c1 returned ELG1 genotox 8%, Rab9 promoter act 1.6µM*, SMN2 splice enh 14%, FLuc counter 24µM*, p53 reactivation 5% and NPC1 promoter act inconclusive.
For COc1ccc(/C=N/n2c(SC)nnc2-c2ccccc2)c(OC)c1OC the results were ELG1 genotox 3%, Rab9 promoter act -14%, SMN2 splice enh 14µM*, FLuc counter -5%, p53 reactivation -1% and NPC1 promoter act -33%.
Screening Cc1ccc(NN2C(=O)C=C(c3ccccc3)C2=O)cc1 returned ELG1 genotox 17%, Rab9 promoter act -5%, SMN2 splice enh -4%, FLuc counter inconclusive, p53 reactivation -10% and NPC1 promoter act 0%.
For COc1ccc(CNC(=O)c2csc(Cc3ccccc3)n2)cc1 the results were ELG1 genotox 7%, Rab9 promoter act 19%, SMN2 splice enh inconclusive, FLuc counter 19µM*, p53 reactivation 26% and NPC1 promoter act 4%.
CC(=O)N1N=C(c2ccc(C)cc2)CC1c1ccco1 (centres undefined) was read as ELG1 genotox inconclusive, Rab9 promoter act inconclusive, SMN2 splice enh 21%, FLuc counter inconclusive, p53 reactivation 0% and NPC1 promoter act 22%.
O=C(N/N=C/c1ccc2ncccc2c1)c1ccco1 was read as ELG1 genotox 2.6µM*, Rab9 promoter act 0.32µM*, SMN2 splice enh 0.56µM*, FLuc counter 1.3µM*, p53 reactivation -7% and NPC1 promoter act inconclusive.
For CCCn1nnc(NC(=O)c2ccccc2Cl)n1 the results were ELG1 genotox 21%, Rab9 promoter act inconclusive, SMN2 splice enh 19%, FLuc counter inconclusive, p53 reactivation 12% and NPC1 promoter act inconclusive.
For COc1ccc(C(=O)Oc2c(Sc3ccccc3)c(C)nn2-c2ccccc2)c(OC)c1 the results were SMN2 splice enh 0% and FLuc counter -7%.
For COc1ccc(CCNC(=O)CN(c2cc(C)cc(C)c2)S(=O)(=O)c2c(C)noc2C)cc1OC the results were ELG1 genotox -4%, Rab9 promoter act -3%, FLuc counter 3%, p53 reactivation 0% and NPC1 promoter act -3%.
For Cc1ccnc(N2C(=O)c3ccccc3C2O)c1 (centres undefined) the results were ELG1 genotox 1.8µM*, Rab9 promoter act inconclusive, SMN2 splice enh 11µM*, FLuc counter 6µM*, p53 reactivation 8% and NPC1 promoter act 1µM*.
Screening CCOC(=O)c1ccc(S(=O)(=O)NNC(=O)c2cccc(N(C)C)c2)cc1 returned ELG1 genotox 0%, Rab9 promoter act 18%, SMN2 splice enh 15%, FLuc counter 19µM*, p53 reactivation 2% and NPC1 promoter act 5%.
`CCC(C)NC(=O)c1cc(-c2ccc3c(c2)OCO3)on1` (centres undefined) gave ELG1 genotox inconclusive, Rab9 promoter act 0.45µM*, FLuc counter 3.4µM*, p53 reactivation inconclusive and NPC1 promoter act 0.89µM*.
Screening N/C(=N\OC(=O)CCCc1ccccc1)c1ccccc1 returned ELG1 genotox inconclusive, Rab9 promoter act 17%, FLuc counter 4.8µM*, p53 reactivation 23% and NPC1 promoter act 9%.
`Cc1ccc(-n2ncc3c(NCc4ccccc4)ncnc32)cc1C` gave FLuc counter 21µM*.
C=C(C)C(=O)OCCCCCCCCCC was read as SMN2 splice enh 2%.
Cc1ccc2nc(-c3ccc(C)o3)c(Nc3ccc4c(c3)OCCO4)n2c1 was read as SMN2 splice enh 8.9µM* and FLuc counter 21µM*.
Oc1ccc(Nc2nc(-c3ccc(Cl)cc3)nc3ccccc23)cc1 was read as SMN2 splice enh 22% and FLuc counter inconclusive.
Screening CCc1c2c(nc3ccc(OC)cc13)COC2 returned SMN2 splice enh -6%.
`Cc1ccc(-c2nc3ccc(Cl)cn3c2Nc2ccc3c(c2)OCCO3)s1` gave SMN2 splice enh 5µM* and FLuc counter inconclusive.
Screening O=C(NC1(C(F)(F)F)C(=O)Nc2c1c(=O)[nH]c(=O)n2CCc1ccccc1)c1ccc(Cl)cc1Cl (centres undefined) returned SMN2 splice enh 19% and FLuc counter inconclusive.
CC1CCc2nc(/C(C#N)=C/c3cccnc3)sc2C1 (centres undefined) was read as ELG1 genotox 2.3µM*, Rab9 promoter act 1.3µM*, SMN2 splice enh 2µM*, FLuc counter 2.1µM*, p53 reactivation 1% and NPC1 promoter act inconclusive.

Screening results deposited in PubChem by National Center for Advancing Translational Sciences (NCATS).
